Source: PubChem BioAssay (ICCB-Longwood Screening Facility, Harvard Medical School)
Rows were chosen to be rich in hits. Some 0.36% of all compounds tested hit in one or more screens of this group.
AID504770 = growth inhibitors of E. coli YBA685 in a screen for V. cholerae RctB (chromosome II replication) inhibitors. 0.27% of 130,000 active. E. coli YBA685 rctB-dependent plasmid, OD600 growth, 3 h; stronger effect = lower value. z-score (test concentration not listed); in the data active = z-score below about -2, passing the limit was not always enough
CapD inh = inhibitors of Bacillus anthracis CapD enzyme. AID 492967. 0.23% of 140,000 active. z-score (test concentration not listed). purified CapD enzyme, fluorescence intensity read-out; stronger effect = lower value; in the data active = z-score mostly below about -2.9, no sharp cut-off; inactive = mostly above about -1.9
Active calls of the source: *.

COc1ccc(N2CCC(CNS(=O)(=O)c3cccc(Cl)c3)C2)cc1 (configuration not stated) was read as AID504770 -0.35 and CapD inh 0.44.
`Cc1c(C(=O)/C=C/N(C)C)nnn1-c1ccccc1` gave AID504770 -0.75 and CapD inh -5.5*.
O=C(OC1CCCC1=O)c1cc(-c2ccco2)nc2ccccc12 (configuration not stated) was read as AID504770 -0.35.
CCOC(=O)/C(C#N)=N/Nc1ccc(SC(F)F)cc1 was read as AID504770 0.4.
For COc1ccc(C(=O)C2CCNCC2)cc1 the results were CapD inh 0.205.
`Cc1cc(C(=S)NC(=O)c2ccccc2)c(C)n1C` gave AID504770 0.8.
`O/N=C1/CCCc2occc21` gave AID504770 -0.95 and CapD inh -0.35.
CCC1(C)CC(CCNCc2ccc(OC)cc2)(c2ccc(C)cc2)CCO1 (configuration not stated) was read as CapD inh -0.38.
For N/C(=N\OC(=O)Cc1ccccc1)c1ccncc1 the results were AID504770 -0.45.
O=C(O)COc1ccccc1/C=C1/SC(=S)N(NC(=O)c2ccco2)C1=O was read as AID504770 -0.35.
For COc1cc(-n2c(C)nc3cc(C(=O)NCCC4=CCCCC4)ccc32)cc(OC)c1OC the results were CapD inh -0.11.
`CC(C)(C)Cc1cc(N)on1` gave AID504770 -2.05*.
Screening C=CCSc1ncc2c(=S)[nH]c(=S)[nH]c2n1 returned AID504770 -0.2 and CapD inh -4.64*.
CCn1cc(C(=O)O)c(=O)c2cc(F)c(N3CCN(C(=S)NC)CC3)cc21 was read as AID504770 -7.2* and CapD inh 9.74.
O=C(O)C1Nc2ccccc2C2C=CCC12 (configuration not stated) was read as AID504770 0.35 and CapD inh -8.75*.
CC(=O)N1c2nonc2N(C(C)=O)c2nonc21 was read as AID504770 -1.05 and CapD inh -10.7*.
`COC(=O)c1cc([N+](=O)[O-])ccc1N1CCCC1` gave CapD inh -1.2.
`COc1ccc(/C=C2\SC(N3CCN(C(=O)CCN4C(=O)/C(=C\c5ccc(OC)cc5)SC4=S)CC3)=NC2=O)cc1` gave CapD inh 0.42.
`Cc1ccc2cc(CCNC(=O)/C=C\c3ccccc3)c(=O)[nH]c2c1` gave AID504770 2.3 and CapD inh 0.105.
`CC1(C)Cc2c(c(-c3ccccc3)[nH]c(=O)c2C#N)CO1` gave AID504770 -0.2.
`CC(C)=NNc1nc(Cl)c(C#N)c(Cl)c1Cl` gave AID504770 -0.6 and CapD inh -0.615.
Screening CCNC(=S)N(C)Cc1cc(Br)ccc1OC returned AID504770 0.05.
`CC1(c2ccc(Br)cc2)NC(=O)CS1` (configuration not stated) gave AID504770 -0.55 and CapD inh 0.065.
On1ccccc1=S was read as AID504770 -5.35*.
Screening Cc1ccccc1N1C(=O)C=CC1=O returned AID504770 0.9.
`Cc1nonc1NC(=O)Nc1cccnc1` gave AID504770 -2.05* and CapD inh 0.72.
`O=C1CSCC(=O)N1c1ccc(F)c(Cl)c1` gave CapD inh -0.685.
Screening c1ccc(CC(NCc2c[nH]c3ccccc23)c2ccccc2)cc1 (configuration not stated) returned AID504770 -3.1* and CapD inh -0.08.
O=C1c2ccccc2C(F)(F)c2c(F)cccc21 was read as AID504770 1.85 and CapD inh -0.405.
For COc1ccc2nc3oc(C(=O)NCCC4=CCCCC4)cc3cc2c1 the results were AID504770 -5.15* and CapD inh 0.345.
For CC(=O)N1C(=O)c2ccccc2C1=O the results were CapD inh -5.4*.
For O=C(COC(=O)c1ccc2c(c1)OCO2)c1ccccc1 the results were AID504770 0.
For Cc1cc(C)c(S(=O)(=O)N(CCC(C)C)S(=O)(=O)c2ccccc2C#N)c(C)c1 the results were AID504770 -4.05*.
`CN(C)[C@@H]1C(=O)C(C(=O)NCN2CCCC2)=C(O)[C@@]2(O)C(=O)C3=C(O)c4c(O)cccc4[C@@](C)(O)C3CC12` (some centres not stated) gave CapD inh -3.07.
Screening O=[n+]1c2c(n([O-])c3ccccc31)CCC2 returned AID504770 -3.35* and CapD inh -1.23.
Screening Cc1cc(-c2nnc(SCC(=O)c3ccccc3)n2C)no1 returned AID504770 -0.7 and CapD inh 0.55.
For O=C(O)c1cn(C2CC2)c2cc(N3CCN(C(=S)S)CC3)c(F)cc2c1=O the results were AID504770 -8.3* and CapD inh 47.
For N#Cc1ccc(SCCO)c([N+](=O)[O-])c1 the results were CapD inh 0.
CC(C)(C)NC(=O)C1C2CCCCC21 (configuration not stated) was read as AID504770 -0.45.
`N#Cc1c(Cl)nc(Cl)c(Cl)c1Cl` gave AID504770 -3.55*.
For CCn1c(N2CCCC(C(=O)Nc3ncn[nH]3)C2)nc2ccccc21 (configuration not stated) the results were AID504770 0.05.
`CCOC(=O)c1cn(CC)c2cc(N3CCCC3)c(F)cc2c1=O` gave AID504770 0 and CapD inh 1.2.
Screening Cn1c(CCCNC(=O)c2cccs2)nc2ccccc21 returned AID504770 0.05 and CapD inh -0.935.
Screening CC(=O)c1ccc2c(c1)CCO2 returned CapD inh 0.425.
For Cc1occc1C(=O)NC1CCN(C)CC1 the results were AID504770 1.45 and CapD inh -0.17.
Screening Cc1nc(Cc2nnc(SCC(=O)NC(C)(C)C)o2)cs1 returned AID504770 -0.35.
N#CSc1c(Cl)nc2sccn12 was read as AID504770 -4.35* and CapD inh -0.46.
For O=C1N=C(N2CCN(C3=NC(=O)/C(=C/c4cc(Br)ccc4O)S3)CC2)S/C1=C\c1cc(Br)ccc1O the results were CapD inh -0.205.
CN(C)c1ccc(C2C3=C(CCCC3=O)Nc3[nH]c(=O)[nH]c(=O)c32)cc1 (configuration not stated) was read as AID504770 -1.8.
O=C1CCCC2=C1C(c1cccs1)Nc1ccccc1N2 (configuration not stated) was read as AID504770 0.05 and CapD inh -3.55*.
Screening N#Cc1ccccc1N1C(=O)c2ccccc2S1(=O)=O returned AID504770 -0.7 and CapD inh 0.19.
For O=C(ON1C(=O)CCC1=O)c1ccc(Cl)cc1Cl the results were AID504770 -0.3 and CapD inh -3.96*.
